From PubChem BioAssay (NCATS)
Results filed as inconclusive are left out. A number with no mark means an inactive call. The source made the active and inactive calls. The call rests on the fitted dose curve; in most records, active means well fitted inhibition curve with a large enough effect; inconclusive means small, poorly fitted or top-dose-only effect; inactive means flat fitted curve, though single readings scatter.

Test: qHTS to identify inhibitors of the type 1 interferon - major histocompatibility complex class I in skeletal muscle: primary screen against the NCATS LOPAC collection (AID 1347405);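 further: human myoblasts with HiBiT tag on endogenous HLA-B stimulated by IFN-beta; lytic HiBiT luminescence reporting HLA-B protein level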
Details: iHSKM muscle cells, IFN-b-induced MHC-I HiBiT luminescence, 24 h; series mostly up to 45.9 µM; activity change, negative = inhibition: at the top concentration
Outline: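 First, engineered myoblasts carrying HLA-B-HiBiT were seeded in medium lacking dexamethasone with 4 ng/ml IFN-beta. After 1 hr, compounds were pinned in (top 46 uM final, 7 points). After 24 hrs at 37 C, luminescence was measured following 10 min lysis.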
On the % scale 0 is the no-effect control and ±100 the full control effect; potency means the concentration at half of the fitted maximal effect.

Row | Compound | activity change, negative = inhibition [%] | Potency
1 | CC(N)(Cc1ccc(O)cc1)C(=O)O (stereo not drawn) | -27.6 | 
2 | CC(C)NCC(O)COc1ccc(CC(N)=O)cc1 (stereo not drawn) | 3.07 | 
3 | NC(=O)CNCCC(c1ccccc1)c1ccccc1 | -12.8 | 
4 | C[C@](Cc1ccc(O)c(O)c1)(NN)C(=O)O | -4.04 | 
5 | CC(O)C(O)[C@H]1CNc2nc(N)[nH]c(=O)c2N1 (stereo partly drawn) | 0.0703 | 
6 | Brc1c(Br)c(Br)c2[nH]cnc2c1Br |  | 12.6 µM (active)
7 | COc1ccc(NC(=O)c2ccc(-c3ccc(-c4noc(C)n4)cc3C)cc2)cc1N1CCN(C)CC1 |  | 25.1 µM (active)
8 | NCC(O)C1CCCCCCC1 (stereo not drawn) | -0.0145 | 
9 | COc1ccc(-c2cc3ncc(C)n3c(Nc3ncccc3C(N)=O)n2)cc1OC |  | 3.16 µM (active)
10 | O[Si](CCCN1CCCCC1)(c1ccc(F)cc1)C1CCCCC1 (stereo not drawn) | 2.78 | 
11 | c1ccc2c(c1)CCC[C@H]2Nc1nc2ccccc2[nH]1 | -22.6 | 
12 | N[C@@H](CCC(=O)N[C@H](CSN=O)C(=O)NCC(=O)O)C(=O)O | 7.06 | 
13 | COc1ccc2c(c1)c(CC(=O)O)c(C)n2Cc1ccc(Cl)cc1 | 2.04 | 
14 | CCCCC[C@H](CC(=O)NO)C(=O)N[C@H](C(=O)N1CCC[C@H]1CO)C(C)C | -21.1 | 
15 | Nc1ccc2c3c(cccc13)C(=O)NC2=O | -26.8 | 
16 | CCCc1c(OCCCOc2ccc(OCC(=O)O)cc2)ccc(C(C)=O)c1O | -9.9 | 
17 | NC(C(=O)N[C@@H]1C(=O)N2C(C(=O)O)=C(Cl)CS[C@H]12)c1ccccc1 (stereo partly drawn) | -10.6 | 
18 | CSC(N)=NCCC[C@H](N)C(=O)O | -1.25 | 
19 | CN1C2CCC1CC(OC(c1ccccc1)c1ccccc1)C2 (stereo not drawn) | -1.17 | 

Row | Compound | activity change, negative = inhibition [%] | Potency
20 | O=C1OC(=O)C2C3CCC(O3)C12 (stereo not drawn) | -20.4 | 
21 | COc1cccc(OC)c1OCCNCC1CSc2ccccc2O1 (stereo not drawn) | -9.71 | 
22 | CN(C)CCC(c1ccc(Br)cc1)c1ccccn1 (stereo not drawn) | -13.5 | 
23 | O=c1oc(Cl)c(Cl)c2ccccc12 | 3.07 | 
24 | N[C@@H](Cc1ccc(O)c(I)c1)C(=O)O | -14.1 | 
25 | N[C@@H](Cc1c[nH]c2ccccc12)C(=O)O | -4.6 | 
26 | COc1cc(C(O)CO)ccc1O (stereo not drawn) | -0.74 | 
27 | C#CCn1c(=O)c2c(ncn2C)n(C)c1=O | -7.31 | 
28 | CC(C)Cn1c(=O)n(C)c(=O)c2[nH]cnc21 | -21 | 
29 | CCCn1c(=O)c2[nH]c(C3CCCC3)nc2n(CCC)c1=O | 4.24 | 
30 | Cn1cc(C(F)(F)F)nc1-c1ccc(OCC(O)CNCCOc2ccc(O)c(C(N)=O)c2)cc1 (stereo not drawn) | -4.25 | 
31 | NCCC1CCCC(CCN)N1 (stereo not drawn) | -0.633 | 
32 | CC[n+]1c(/C=C/C=C2/N(C)c3ccccc3C2(C)C)sc2ccccc21 |  | 5.01 µM (active)
33 | c1ccc(CN2CCC3(CCCc4ccccc43)CC2)cc1 | -8.66 | 
34 | CC(=O)NCCc1c[nH]c2ccc(O)cc12 | -0.156 | 
35 | Nc1ncnc2c1nc(Br)n2C1OC2COP(=O)(O)O[C@@H]2C1O (stereo partly drawn) | -9.03 | 
36 | O=C(O)Cc1c[nH]c2ccc(O)cc12 | -2.73 | 
37 | Cn1c(=O)c2[nH]c(C3CCCC3)nc2n(C)c1=O | -7.76 | 
38 | CC1=C(/C=C/C(C)=C/C=C/C(C)=C\C(=O)O)C(C)(C)CCC1 | 0.44 | 
